Screening data: PubChem BioAssay, several laboratories
Compounds with a hit are over-represented: about 3.6% of the library has one in this group of screens.
APOBEC3A inh: APOBEC3A ssDNA deaminase inhibitors, primary screen, selectivity assay for APOBEC3G inhibitor project, biochemical, FAM/TAMRA oligo cleavage fluorescence | DNA dC->dU-editing enzyme APOBEC-3A (Homo sapiens), P31941 | inhibition, % at 20 µM | hit rate 0.41% among 330,000 | recombinant A3A, FAM/TAMRA ssDNA deamination fluorescence;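 active = at least 40% inhibition at 20 µM here, with at most 30% in a related deaminase screen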;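 note: plate controls were A3A with DMSO for no effect and wells lacking A3A enzyme for full effect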
Wnt act: Wnt/beta-catenin pathway activators, primary screen, cell-based, plate reader, single point; activation, % at 9.35 µM; hit rate 1.2% among 300,000; Wnt/beta-catenin reporter cell assay, activator; AID 743398, 2014; in the data active = activation above about 30%, passing the limit was not always enough;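 note: 0% = neutral control wells and 100% = positive control wells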
APOBEC3G inh: APOBEC3G DNA deaminase inhibitors, primary screen, biochemical, fluorescence, single-stranded DNA substrate, uHTS; DNA dC->dU-editing enzyme APOBEC-3G (Homo sapiens), Q9HC16; recombinant A3G, ssDNA deamination FAM/TAMRA fluorescence; inhibition, % at 20 µM; hit rate 0.28% among 330,000; AID 493012, 2011;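 active = inhibition of at least 40% at 20 µM, with no more than 30% in the related APOBEC3A deaminase screen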;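 note: plate controls were DMSO wells with A3G for no effect and wells lacking A3G enzyme for full effect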
PHOSPHO1 inh: PubChem AID 1565; recombinant PHOSPHO1, absorbance phosphatase assay; inhibition, % at 13.3 µM; hit rate 1.1% among 290,000; in the data active = inhibition above about 60%
Target sequence (Q8TCT1 whole entry, looked up): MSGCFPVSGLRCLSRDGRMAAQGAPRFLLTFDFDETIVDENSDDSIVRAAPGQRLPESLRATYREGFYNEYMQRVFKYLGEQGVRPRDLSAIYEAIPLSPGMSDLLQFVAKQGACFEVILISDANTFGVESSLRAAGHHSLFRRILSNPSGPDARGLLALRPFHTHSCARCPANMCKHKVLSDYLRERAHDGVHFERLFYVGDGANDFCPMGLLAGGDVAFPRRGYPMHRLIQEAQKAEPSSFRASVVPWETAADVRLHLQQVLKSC
esBAF inh: Bmi1 luciferase reporter increase in mESCs, primary screen, esBAF inhibitor project, mouse ES cells, Bmi1 luciferase knock-in, single point. 24 h; 100% = twice the neutral-well signal. reporter increase, % at 12.5 µM. hit rate 2% among 350,000; in the data active = activation above about 40%;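 note: 0% = median of the plate's neutral control wells and 100% = double that signal; a rise in the Bmi1 reporter signal indicates esBAF inhibition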
MITF act: activators of MITF-driven TRPM1 promoter reporter, primary screen, cell-based, SK-MEL-5, luciferase, single point | SK-MEL-5 TRPM1-promoter luciferase, 24 h; % of positive control, neutral wells = 0 | activation, % at 12.5 µM | hit rate 0.75% among 300,000;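 active = mean activation of at least 80% with every replicate also reaching 80%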;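 note: 0% = neutral control wells and 100% = parthenolide positive control wells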
An asterisk follows results filed as active; ? = inconclusive; · = no result shown.

SMILES	APOBEC3A inh	Wnt act	APOBEC3G inh	PHOSPHO1 inh	esBAF inh	MITF act
COc1ccccc1/C=C/CN1CCC(n2nccc2NC(=O)C2CC2)CC1	0	0	-3	63*	-5	15
O=C(Nc1ccccc1)C1=C[C@H](c2ccccc2)C[C@H](OCCCCO)O1	-7	33*	-14	·	51*	68
Cc1cc(C)n2nc(Nc3ccccc3)cc2n1	-1	·	-4	-18	33	12
COc1ccc(/C=C/C(=O)c2ccc(OC)cc2OC)cc1	-3	0	-5	4	-5	24
CCC(C)NC(=O)c1cc(-c2ccc3c(c2)OCO3)on1 (stereo unspecified)	1	41*	-3	18	3	88*
CCn1c(C)cc(C(=O)CSc2nnnn2C2CCCC2)c1C	-4	3	-6	·	-11	105*
O=C(Nc1ccccc1)Nc1nnc(/C=C/c2ccccc2Cl)s1	4	·	-2	-11	·	14
CO[C@@H]1CN(C)C(=O)c2ccc(NC(C)=O)cc2OC[C@H](C)N(Cc2ccccc2F)C[C@@H]1C	·	·	·	·	-1	·
COc1ccccc1Cc1c(-c2ccccc2)nc2ccc(Br)cn12	·	1	·	·	52*	·
O=C(Nc1cccnc1)c1ccc(-c2ccc(Cl)cc2)o1	3	-1	5	-22	·	34
Cn1c(SCC(=O)Nc2cc(=O)n(C)c(=O)n2C)nnc1C12CC3CC(CC(C3)C1)C2	·	·	·	61*	·	·
CC1Cc2ccccc2N1C(=O)/C=C/c1cccc(F)c1 (stereo unspecified)	5	14	4	25	90*	96*
Cc1cc(C(=O)CSc2nnc(-c3ccccc3)n2-c2ccccc2)c(C)n1-c1ncn[nH]1	-2	-1	-6	75*	9	·
O=C1c2ccccc2CC1Sc1nnc(-c2ccccn2)o1 (stereo unspecified)	·	·	·	69*	18	10
COc1cnn(-c2ccc(C)cc2)c(=O)c1SCc1ccccc1	-3	·	-4	81*	-13	65
Cc1ccc2c(c1)NC(=O)c1cccnc1N2	-5	1	-7	15	63*	52
C[C@H](NC(=O)C[C@@H]1C=C[C@H](NC(=O)Cc2ccccn2)[C@H](CO)O1)c1ccccc1	·	·	·	·	2	·
O=C(O)c1ccc(/C=C/c2ccc3cccc(O)c3n2)cc1	4	17	-2	-20	104*	?
Cc1ccc2c([N+](=O)[O-])c(C)ccc2n1	-1	1	-6	65*	1	·
CN(C)CC(=O)Nc1ccc2c(c1)[C@H]1C[C@H](CC(=O)NCc3cccnc3)O[C@@H](CO)[C@H]1O2	·	·	·	·	-1	·
Cc1ccc(S(=O)(=O)N2C[C@@H](O)COC[C@H]3O[C@H](CC(=O)NCCN4CCCCC4)CC[C@@H]32)cc1	·	·	·	·	0	·
COc1cc(/C=C2\SC(=S)N(Nc3ncc(C(F)(F)F)cc3Cl)C2=O)ccc1O	-3	0	-7	73*	12	-9
O=C(O)CC(c1ccccc1)c1ccccc1	3	·	0	2	-1	5
S=C(N=Nc1ccccc1)NNc1ccccc1	-4	44*	-7	-9	63*	32
CCC(=O)N/C(N)=N/c1nc(C)c2cc(OC)ccc2n1	22	·	7	0	55*	68
Nc1ccc(-c2nc3cc([N+](=O)[O-])ccc3o2)cc1	-3	44*	-2	-35	1	41
O=C(C[C@@H]1C[C@@H]2c3cc(NC(=O)C4CCOCC4)ccc3O[C@@H]2[C@H](CO)O1)NCc1cc(F)ccc1F	·	·	·	·	0	·
CCNC(=S)NNC(=O)Nc1ccccc1	2	-1	-2	79*	-4	-14
CC(C)c1ccc(S(=O)(=O)/N=C2/C=C(Sc3ncn[nH]3)C(=O)c3ccccc32)cc1	·	·	·	6	·	-56
S=C(Nc1cccc2ccccc12)N1CCN(c2ncccn2)CC1	-5	·	11	88*	38	4
